Measurements published in PubChem BioAssay (EPA / NIEHS).
Where “and” joins values, the source holds several entries; their conditions need not be identical. Equal values may be shown once. Results filed as inconclusive are left out. The source holds several records for some structures; these can differ, active in one and inactive in another. Calls of active or inactive are those of the source. Rule for the calls, unless noted: active = hit-call score of the fitted dose curve at least 0.9, where 1 is the maximum; inactive = score below 0.9.

Tests used:
[1] = BSK_BT_PBMCCytotoxicity: PBMC Cytotoxicity Assessment in the BioMAP Diversity Plus: BT Assay (AID 2284225); conditions: primary human B cells with PBMC;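 note: PBMC viability measured by Alamar Blue dye reduction fluorescence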
Procedure, shortened: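 PBMC (75,000/well) pretreated with compound 1 h, then activated with SEB and TSST-1 (20 ng/mL each final), incubated 90 h; Alamar Blue added 6 h, fluorescence read at 546/580 nm. Fitted relative to DMSO.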

[2] = read-out: Secreted IgG (sIgG), gene 3500; assay: BSK_BT_sIgG: BioMAP Diversity Plus: BT Assay for Secreted IgG (sIgG) Biomarker Activity (AID 2284226); conditions: primary human B cells with PBMC
Procedure, shortened: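 Read-out: ELISA for secreted IgG after 24 h of chemical exposure in a B cell plus PBMC co-culture. Values reflect upward-direction fitting against DMSO negative controls.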

[3] = BSK_BT_Bcell_Proliferation: Viability Assessment in the BioMAP Diversity Plus: BT Assay for B cell Proliferation (AID 2284227); conditions: primary human B cells with PBMC
Procedure, shortened: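 Using a human primary B cell–PBMC co-culture, the assay measures total protein by sulforhodamine B absorbance as a gauge of proliferation after 72 h. Analysis followed the positive fitting direction with DMSO as baseline.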

[4] = read-out: Interleukin 6 (IL6), IL6 (gene 3569); assay: BSK_BT_xIL6: BioMAP Diversity Plus: BT Assay for Interleukin 6 (IL6) Biomarker Activity (AID 2284228); conditions: primary human B cells with PBMC
Procedure, shortened: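 Readout: secreted IL-6 via Luminex xMAP multiplex, 24 h post-dosing. System: primary human B cells co-cultured with PBMC. Signal change scored relative to DMSO vehicle, positive fitting direction.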

[5] = read-out: Interleukin 17A (IL17A), IL17A (gene 3605); assay: BSK_BT_xIL17A: BioMAP Diversity Plus: BT Assay for Interleukin 17A (IL17A) Biomarker Activity (AID 2284229); conditions: primary human B cells with PBMC
Procedure, shortened: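 Luminex xMAP readout of secreted IL-17A; human B cell + PBMC co-culture; 24 h post-dose; positive-direction fit vs DMSO negative control.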

[6] = read-out: Tumor necrosis factor (Homo sapiens) (UniProt P01375); assay: BSK_BT_xTNFa: BioMAP Diversity Plus: BT Assay for Tumor necrosis factor alpha (TNF-alpha) Biomarker Activity (AID 2284230); conditions: primary human B cells with PBMC
Procedure, shortened: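 Endpoint derived in the positive direction versus DMSO vehicle. Cells: B cells together with PBMC, exposed 24 h before TNF-alpha in the medium was read on the Luminex xMAP platform.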

[7] = CCTE_Mundy_HCI_hNP1_Pro_ResponderAvgInten: CCTE's Proliferation Assay in human neuroprogenitor cells, Mundy Lab (AID 2284224; active = hit-call score of the fitted dose curve at least 0.9, where 1 is the maximum;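 note: human neural progenitor cells hNP1 derived from WA09 embryonic stem cells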)
Procedure, shortened: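 Human neuroprogenitors (hNP1, WA09 lineage) receive test chemical after 40 to 44 hours of attachment. A four-hour BrdU pulse begins twenty hours later, followed by fixation and high content imaging; signal is referenced to DMSO controls.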

[8] = read-out: Vascular cell adhesion molecule 1 (VCAM1), VCAM1 (gene 7412); assay: BSK_MyoF_VCAM1: BioMAP Diversity Plus: MyoF Assay for Vascular cell adhesion molecule 1 (VCAM1) Biomarker Activity (AID 2284231); conditions: primary human lung fibroblasts
Procedure, shortened: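 MyoF system, lung fibroblasts; 24 h post-dose; VCAM-1 by ELISA; gain-of-signal fit vs DMSO baseline.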

[9] = UKN2_HCS_IMR90_cell_viability: Viability Assessment in the University of Konstanz (UKN) Leist Lab Neural Crest Cell Migration Assay in human induced IMR90 Pluripotent Stem Cells (UKN2) (AID 2284233);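 note: viability of neural crest cells differentiated from IMR90 iPSC measured by calcein-AM fluorescence imaging; cells exposed to compound for 24 h after a 24 h migration phase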
Procedure, shortened: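 iPSC-derived (IMR90) neural crest cells seeded around silicone stoppers on PLO/laminin/fibronectin; after 24 h migration in N2-S with EGF/FGF, chemical added for 24 h. Calcein-AM/Hoechst stained 30 min, high-content imaged; bidirectional fit versus DMSO.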

[10] = UKN4_HCS_LUHMES_cell_viability: Viability Assessment in the University of Konstanz (UKN) Leist Lab Neurite Outgrowth Assay in human LUHMES cells (UKN4) (AID 2284232)
Procedure, shortened: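 Fluorescence intensity from high-content imaging of Hoechst H-33342/calcein-AM-stained cells served as the viability read-out. Human LUHMES precursors were differentiated 2 days, replated and treated 24 h; curves were fitted bidirectionally against DMSO.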

Measured: AC50

Tumor necrosis factor (Homo sapiens), sequence (P01375 whole entry, looked up): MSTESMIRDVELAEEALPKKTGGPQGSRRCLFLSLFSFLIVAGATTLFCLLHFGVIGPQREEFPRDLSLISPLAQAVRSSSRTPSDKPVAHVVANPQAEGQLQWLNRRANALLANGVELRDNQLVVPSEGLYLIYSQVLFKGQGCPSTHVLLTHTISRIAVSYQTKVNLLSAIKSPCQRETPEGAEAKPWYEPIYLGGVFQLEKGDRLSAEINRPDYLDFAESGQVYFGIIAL

C[C@]12CC[C@@H](O)C[C@@H]1CC[C@@H]1[C@@H]2CC[C@]2(C)C(=O)CC[C@@H]12
active: [2] 20 µM
inactive: [1] | [3] | [4] | [5] | [6]

O=[N+]([O-])c1ccc(Nc2ccccc2)cc1
inactive: [1] | [3] | [4] | [5] | [6]
active: [2] 12.9 µM

OC(Cc1ccccc1Cl)(Cn1[nH]cnc1=S)C1(Cl)CC1 (configuration not stated)
active: [7] 31.6 µM | [2] 23.8 µM | [8] 30.1 µM | [9] 63.1 µM
inactive: [1] | [3] | [4] | [5] | [6]

CC1(C)[C@H](C(=O)O[C@H](C#N)c2cccc(Oc3ccccc3)c2)[C@@H]1/C=C(\Cl)C(F)(F)F
active: [2] 25.1 µM and 28.9 µM | [4] 17.1 µM and 8.49 µM | [5] 17.1 µM
inactive: [7] | [1] | [3] | [5] | [6] | [8]

CCOCn1c(-c2ccc(Cl)cc2)c(C#N)c(Br)c1C(F)(F)F
active: [7] 9.2 µM | [9] 15.1 µM

CC(C)=CC1C(C(=O)OCc2cccc(Oc3ccccc3)c2)C1(C)C (configuration not stated)
inactive: [1] | [5]
active: [2] 13.8 µM | [3] 31.4 µM | [4] 11.2 µM | [6] 20 µM

CCCCCCCCCCCCN(C)C
inactive: [1] | [2] | [3] | [4] | [5] | [6]

Oc1ccc(Cc2ccc(O)cc2)cc1
inactive: [1] | [2] | [3] | [4] | [5] | [6]

Cc1ccccc1OP(=O)(Oc1ccccc1)Oc1ccccc1
active: [2] 30.9 µM
inactive: [1] | [3] | [4] | [5] | [6]

C=CC(Cl)CCl (configuration not stated)
inactive: [1] | [2] | [3] | [4] | [5] | [6]

N#CCCC(Br)(C#N)CBr (configuration not stated)
active: [1] 9.18 µM | [2] 7.61 µM | [3] 6.35 µM | [4] 9.34 µM | [5] 7.96 µM | [6] 11.1 µM

O=c1oc2ccccc2c(O)c1C(CC(O)c1ccc(-c2ccc(Br)cc2)cc1)c1ccccc1 (configuration not stated)
active: [2] 20.8 µM
inactive: [1] | [3] | [4] | [5] | [6]

Cc1ccccc1OP(=O)(Oc1ccccc1C)Oc1ccccc1C
active: [7] 25.8 µM | [2] 13.9 µM | [3] 34.4 µM | [4] 20 µM | [5] 24.7 µM | [6] 31 µM | [9] 8.46 µM
inactive: [1]

Oc1cccc(-c2ccccc2)c1
inactive: [1] | [2] | [3] | [4] | [5] | [6]

O=C(O)COc1cc(Cl)c(Cl)cc1Cl
inactive: [1] | [2] | [3] | [4] | [5] | [6]

CCOP(=S)(OCC)SCS(=O)(=O)C(C)(C)C
inactive: [1] | [2] | [3] | [4] | [5] | [6]

CCOC(=O)CC(=O)CCl
active: [1] 19 µM | [2] 4.86 µM | [3] 16.9 µM | [4] 11.8 µM | [5] 10.5 µM | [6] 23.4 µM

CC(C)(COCC1CO1)COCC1CO1 (configuration not stated)
inactive: [1] | [4] | [5] | [6]
active: [2] 16 µM | [3] 20 µM

Nc1ccc(N)cc1
inactive: [1] | [2] | [3] | [4] | [5] | [6]

CCOP(=S)(OCC)OP(=S)(OCC)OCC
inactive: [1] | [2] | [3] | [4] | [5] | [6]

Cc1cc(C(F)(C(F)(F)F)C(F)(F)F)ccc1NC(=O)c1cccc(I)c1C(=O)NC(C)(C)CS(C)(=O)=O
inactive: [7] | [10]

CC(C)(C)c1cc([N+](=O)[O-])cc(C(C)(C)C)c1O
inactive: [4]
active: [1] 26.2 µM | [2] 2.8 µM | [3] 13.3 µM | [5] 13.4 µM | [6] 14.8 µM

c1ccc(-c2cccc(-c3ccccc3)c2)cc1
active: [1] 32.8 µM | [2] 15.7 µM | [3] 33.3 µM
inactive: [4] | [5] | [6]

Cc1cc(Cl)ccc1OC(C)C(=O)O (configuration not stated)
inactive: [1] | [2] | [3] | [4] | [5] | [6]

CCOC(=O)C(SP(=S)(OC)OC)c1ccccc1 (configuration not stated)
inactive: [1] | [2] | [3] | [4] | [5] | [6]

Cc1cccc(OP(=O)(Oc2cccc(C)c2)Oc2cccc(C)c2)c1
inactive: [1] | [2] | [3] | [4] | [5] | [6]

Cc1ccc2nc3sc(=O)sc3nc2c1
inactive: [1] | [4] | [5] | [6]
active: [2] 5 µM | [3] 5 µM
